# Data published in the supplement of paper PMC3334620.
# In all, about 33,000 sequences were measured (“E-score (-0.5 to 0.5)”: median about -8e-05, highest 2% from about 0.23 on). Many of the other results were omitted from the sample, so the highest values are more common in it than they were.
# Biological target: T1, Nrg2 (UniProt P38082)
# T1 sequence: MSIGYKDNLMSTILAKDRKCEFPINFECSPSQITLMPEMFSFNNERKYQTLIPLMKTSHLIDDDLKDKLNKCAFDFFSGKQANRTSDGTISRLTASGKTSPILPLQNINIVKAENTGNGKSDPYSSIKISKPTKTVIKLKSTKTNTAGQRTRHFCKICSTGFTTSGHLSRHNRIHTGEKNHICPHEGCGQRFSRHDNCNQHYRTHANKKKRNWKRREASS
# Experiment: PBM E-score (8-mer binding enrichment) (E-score (-0.5 to 0.5)); higher = stronger / more preferred TF binding
# Conditions: protein concentration: 100 nM; construct: GST-full length
# Description: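 Universal 'all 10-mer' protein binding microarrays (Agilent AMADID 015681) probed with GST-tagged S. cerevisiae TFs (full-length or DBD) made by in vitro transcription/translation (PURExpress), about 100-200 nM. Bound TF was detected with fluorescent anti-GST. Each ungapped 8-mer (which stands for itself and its reverse complement) is scored by the PBM enrichment score (E-score), a modified Wilcoxon-Mann-Whitney statistic from -0.5 to +0.5, computed with the Universal PBM Analysis Suite. Scale: above 0.35 generally sequence-specific binding.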
row,Sequence,PBM E-score
1,CCCCCTGA,-0.00244
2,TCATAAAA,-0.032
3,CGATATTA,0.23
4,AGGCCGGG,-0.266
5,ACCCCTAT,0.256
6,CGCATGCC,0.145
7,ACCTATAT,0.236
8,AAGAATGG,0.0626
9,AACAGGGG,0.105
10,AACCCCAG,0.237
11,CCCGCGCG,0.178
12,CGAGATAG,0.0116
13,GACATACA,0.246
14,CGAATCAC,0.117
15,GGGCATAA,0.109
16,CGCTTATC,-0.0744
17,CTTGCGCC,-0.0573
18,AATATAGT,0.206
19,ATGAGATC,0.0358
20,GCGAATAA,0.18
21,GTGCATCA,0.129
22,ACAGGGAC,0.339
23,CGCGGGCC,0.176
24,ACACAGGG,0.238
25,ACGAGGAC,-0.0285

row,Sequence,PBM E-score
1,GGTAACGA,-0.00769
2,CGTCACAC,-0.0186
3,CTTGCGTC,-0.00183
4,CTAGGCAC,-0.162
5,AGCTTTCG,-0.106
6,TAAATCGA,0.151
7,AGGCCACA,-0.149
8,AGCGTTAC,-0.146
9,ACTCATAT,-0.028
10,CCCGCAAG,-0.15
11,AATTCGCG,0.202
12,GTCCGCGA,-0.0693
13,TGACCCCA,0.0468
14,AGCCCCAT,-0.0124
15,CTTGATAA,0.147
16,ACCCCTGC,0.066
17,CTTCGAAC,0.108
18,CGCATATA,0.0344
19,ATCGCGCC,0.201
20,GGATCGCC,0.0218
21,ATAAATTG,0.272
22,ACTCATGA,0.143
23,GAATCAGA,0.23
24,ACCCCATG,0.217
25,AACCTTGC,-0.0724

row,Sequence,PBM E-score
1,GCTAACAA,-0.0183
2,GTTGGTCA,0.229
3,AGATACAC,0.244
4,GATTCGAC,0.141
5,AGTAAGGG,0.233
6,AAACCCAA,0.0986
7,CACTTCAC,-0.0837
8,ACCGCGGG,0.171
9,ACATCAAT,0.079
10,CACAGGCA,0.0159
11,AAACAGTG,0.167
12,AACCCTTA,0.235
13,CAGGGTTA,0.0393
14,AGCCTCCC,-0.381
15,CGAGCGAC,-0.0894
16,CTCGCGAG,0.257
17,GATTAATA,0.29
18,ACCACAAT,-0.0522
19,GAAGCCTC,-0.146
20,CTTTGGGA,-0.076
21,ACAAAACC,0.246
22,ACTCGTTG,-0.109
23,AAAGGGTG,0.00635
24,GGGGTCAC,-0.0806
25,ATTGATAG,-0.0275

row,Sequence,PBM E-score
1,AATTGAGA,0.0993
2,GCTGCCAC,-0.138
3,CGCCCCCA,-0.194
4,CAGTATGG,0.0291
5,CGGACGAA,0.233
6,AATACTAT,0.0268
7,CGAGCTCG,0.241
8,AGTATATG,0.129
9,ATGAAGTA,0.0961
10,GCGCGATA,0.254
11,ACCGCAAG,0.00329
12,GGAAACAA,0.105
13,AATTAATG,0.182
14,CCATAGTA,0.0238
15,AGGGTGCG,0.0103
16,CCGCGCAG,0.0598
17,GAATAATC,0.185
18,GAAGAACA,0.155
19,GCCGGAAA,0.104
20,AGAATGGC,0.0093
21,AAATTGTC,0.24
22,ATATCTTG,0.0388
23,ACGACCCG,0.168
24,AGCAGTGC,-0.287
25,CAGAGTAC,-0.112

row,Sequence,PBM E-score
1,CGAGGAAA,0.0442
2,AACCTTAG,-0.109
3,GAGGGACC,0.0355
4,CGACAATC,0.009
5,ACTGCTCC,0.0162
6,GCTAACCA,-0.172
7,AATGCAAT,-0.287
8,CGTACTTA,0.115
9,CTTGTTTC,0.0127
10,ACTCGCCT,0.063
11,ACGCGGAA,-0.0174
12,GAGATACA,0.296
13,AAAGTAGT,0.0374
14,TAAGAGGA,-0.0476
15,AGGGAATA,0.245
16,ATATCAAG,0.285
17,AAAGCGCA,0.012
18,AATTGCTA,0.0948
19,CGAACAAA,0.279
20,ATACCCTA,0.119
21,CATTAATA,0.155
22,CGGGCCAG,-0.0425
23,GCTGAAAC,-0.139
24,ATTAGTGG,0.15
25,AGGGACCC,0.337

row,Sequence,PBM E-score
1,TACCCCTA,0.173
2,AGAGCGCT,0.0785
3,AAATATAT,0.257
4,ATTAGTGA,0.114
5,CCCGACCG,-0.0769
6,AGAAGCCC,-0.0779
7,CGGGACCC,-0.0126
8,GTTTACTA,0.155
9,AAAATTCA,0.199
10,AAATAATC,0.0163
11,AGCGGTAG,-0.196
12,ACTATGAG,-0.0885
13,AAGGTCCA,0.073
14,CAAAAAAC,0.079
15,TAACTAGA,0.256
16,TATCGAAA,0.255
17,GTCTTTCA,-0.177
18,CCGCAGAA,0.245
19,ATTTTCCG,0.249
20,AGTCGCGA,0.226
21,CATACTGA,0.135
22,ACTCGGAC,0.0898
23,TGCTTGAA,0.0462
24,AAGTCCGA,-0.0535
25,ACGATCGA,0.0838

row,Sequence,PBM E-score
1,CAGGCCTG,0.115
2,AGGTCCAA,-0.0549
3,GATCTCCA,0.0533
4,ACTCAGGC,0.00622
5,CTAAACCA,-0.179
6,GTTGCCAA,0.0119
7,AGACCAAT,-0.00568
8,CATATTAA,0.129
9,AGGAGCAC,0.0739
10,CTACAATA,0.00041
11,CCCGCCAA,-0.175
12,CTATCGAC,-0.166
13,AAAACGCC,0.0808
14,CGCGCGTA,0.133
15,CCCTGCAA,0.162
16,AGGCTGAG,-0.0549
17,AATCGGCG,0.0404
18,GGACATCA,0.0631
19,TATAAGAA,0.12
20,ACTACAGA,0.131
21,ATGTGAGG,-0.0251
22,AATCCCCT,0.0153
23,CCCACCCG,0.231
24,AGTGGTTC,-0.0506
25,CATACCTA,-0.0293

row,Sequence,PBM E-score
1,AGCTATGG,-0.0356
2,GCGCAGAC,0.0533
3,CATTCGTA,-0.0996
4,AAAACGGC,0.112
5,AATATTAT,0.219
6,GAGCTCGA,0.183
7,ACAATACA,0.148
8,CGGTGAAG,-0.222
9,CGTAGGAA,-0.0744
10,TAGTATCA,0.283
11,CATGAACC,0.233
12,GGATATTA,0.147
13,CTATATAC,0.238
14,AATGCAAC,0.127
15,GCCTGAGA,-0.0991
16,ATGGGTAG,-0.13
17,ATCTCCAC,-0.0729
18,ATATAACG,0.243
19,AGCCTCGA,-0.0885
20,CCGCCCTC,-0.112
21,ACTCGAGG,0.162
22,AGCTTACA,0.128
23,GCTCGAGA,-0.131
24,AACAAGTT,-0.0278
25,AATGGCCA,-0.0344

row,Sequence,PBM E-score
1,TAATAATA,0.0963
2,TAGTAAGA,0.107
3,AACTGCAT,0.232
4,AATAAGAG,0.115
5,TCCCCTCA,0.235
6,AGCAGCCA,0.0226
7,ATTGCAGC,0.0702
8,CATGTTGA,0.258
9,CAATACAA,0.275
10,ATTCGGGC,-0.044
11,CATTAGAA,0.0605
12,ACACTAGC,-0.00995
13,CTTCGCGC,0.232
14,CGGACCTC,-0.0835
15,GAGCGACC,-0.168
16,ATACAGGG,0.274
17,ACGGTCCC,-0.00846
18,ACTCTGCC,-0.142
19,AACAAATA,0.247
